Measurements from PubChem BioAssay AID686979 (National Center for Advancing Translational Sciences (NCATS), 2013).
Among all 420,000 compounds or so, about 50,000 (12%) were called active. Roughly 26% stayed inconclusive and do not appear here. What follows is part of a selection rich in actives, with near analogues and random picks from the rest. A number with no mark means an inactive call. Calls come from the whole dose curve; as a rule, active = well fitted inhibition curve with a large enough effect; inconclusive = small, poorly fitted or top-dose-only effect; inactive = flat fitted curve, though single readings scatter.

Assay: qHTS for Inhibitors of human tyrosyl-DNA phosphodiesterase 1 (TDP1): qHTS in cells in presence of CPT; note: nearly all actives have a fitted effect of over 55% in size
Settings: chicken DT40 Tdp1-/-;hTDP1 cells + 20 nM CPT, ATP luminescence, 48 h; series mostly up to 46.2 µM; activity change, negative = growth inhibition: at the top concentration
How it was run: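 Chicken DT40 Tdp1-/- cells stably complemented with human TDP1 were seeded at 400 cells/well in medium containing 20 nM camptothecin, exposed to pin-transferred compounds, and grown at 37 °C for at least 48 hr. Viability was read as ATP luminescence.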
% is set by controls: 0 for no effect and ±100 for the full control effect; potency is the fitted concentration of half-maximal effect.

SMILES	Potency	activity change, negative = growth inhibition
O=C(NCc1ccccc1)C1=C[C@@H](C2CCCCC2)C[C@@H](OCc2ccc(CO)cc2)O1	16.4 µM (active)	–
CCCCc1nn2c(=O)cc(COC(=O)c3ccc(NC(=O)c4ccccc4C)cc3)nc2s1	20.6 µM (active)	–
OCC[C@H]1C[C@H](O)[C@@H](O)[C@]2(CCc3ccccc3O2)O1	–	-14.2%
COc1ccc(-c2nnc(SCC(=O)c3ccco3)n2-c2ccccc2)cc1	–	3.76%
Cc1cc(S(=O)(=O)Nc2ccc(C(=O)NCC(c3ccco3)N3CCCC3)cc2)ccc1F (centres undefined)	–	-19.1%
COc1cc(/C=C/C(=O)Nc2ccc(OC)c(S(=O)(=O)N3CCOCC3)c2)ccc1OCC#N	–	-29%
CCNC(=O)C1(C)CCN(C(=O)c2ccccc2)C1 (centres undefined)	–	-20.3%
Cc1ccc(SCCC(=O)OCC(=O)Nc2ncc(Cl)cc2Cl)cc1	–	-22.8%
CCOc1cnc(-c2c(-c3ccccc3Cl)noc2C)o1	–	8.07%
COCc1c(C(=O)N/N=C(\C)c2ccncc2)nnn1-c1nonc1N	–	5.2%
COc1ccc(OCc2n[nH]c(=S)n2N)cc1	18.4 µM (active)	–
Cc1ccc(C)c(NC(=O)C2CCCN(S(=O)(=O)c3cn(C)cn3)C2)c1 (centres undefined)	–	-4.35%
Cc1cc(C#N)c(SCC(N)=O)nc1-c1ccc(F)cc1	–	-6.67%
CC(=O)c1ccc(NC(=O)C2CCN(S(=O)(=O)c3c(C)noc3/C=C/c3ccc(C)cc3)CC2)cc1	–	-24.3%
CCNc1nc(Oc2ccc(C(=O)OC)cc2)nc(N2CCOCC2)n1	–	-2.75%
COc1ccccc1CNCc1ccc(C(=O)O)s1	–	-5.35%
CN(C)Cc1c(C(=O)N/N=C/c2ccccc2OCc2ccc(F)cc2)nnn1-c1nonc1N	–	11.4%
CCC(C)N(c1ccc(/C=C/c2ccnc3ccccc23)cc1)C(C)CC (centres undefined)	7.08 µM (active)	–
O=C(c1ccc(CSc2ccccc2)cc1)N1CCCCCC1	–	-29.9%
CC1(C)CC(=O)CC2(C1)NCC(c1ccccc1Cl)c1c2[nH]c2ccccc12 (centres undefined)	18.4 µM (active)	–
COc1ccc(N=C(C)c2sc3ccccc3c2O)cc1	–	3.55%
CC(=O)Nc1cccc(Nc2nc(-c3cccs3)nc3ccccc23)c1	16.4 µM (active)	–

SMILES	Potency	activity change, negative = growth inhibition
Cc1ccc(C(=O)Oc2coc(CSc3nnc(NC(=O)c4cccs4)s3)cc2=O)cc1C	–	-13.4%
CCCCCC(=O)Nc1ccc(-c2cn3cccnc3n2)cc1	–	-3.88%
NS(=O)(=O)c1ccc(CCNC(=O)CCCCCn2c(=O)[nH]c3ccccc3c2=O)cc1	–	-16.3%
COc1ccc(NC(=S)NC2CCS(=O)(=O)C2)cc1 (centres undefined)	–	1.76%
CCC(C)NCCOCCOc1ccc(Br)cc1C (centres undefined)	14.6 µM (active)	–
C[C@@H]1CN(Cc2ccc3c(c2)CN(Cc2ccc(Oc4ncccn4)cc2)CCO3)C[C@H](C)O1	–	-11.8% [at 9.04 µM]
C=CCOc1cccc(C2NC(=O)c3ccccc3O2)c1 (centres undefined)	–	1.33%
O=C(CSc1ncccn1)NCCc1ccccc1	–	-27.8%
CCOC(=O)c1sc(NC(=O)C2CSC3(C)CCC(=O)N23)nc1C (centres undefined)	–	6.57%
O=C(CSc1nnc2ccccn12)c1ccccc1	–	-8.77%
c1ccc(-n2nnnc2-c2cccnc2)cc1	–	-7.87%
Cc1cc(C(=O)NCCCc2ccccc2)no1	–	-2.67%
COc1ccc(C2(Nc3cccc(F)c3)C(=O)c3ccccc3C2=O)cc1	–	5.75%
COc1ccc(NC(=O)CCc2nnc3n(CC(C)C)c(=O)c4ccccc4n23)cc1OC	–	-7.25%
COc1cccc(C(=O)NCc2ccc3c(c2)CCN3C(=O)c2ccncc2)c1	–	-12.1%
Cc1ccc(O)c(-c2cc(C(=O)Nc3c(C)n(C)n(-c4ccccc4)c3=O)[nH]n2)c1	–	4.26%
COCCn1c(C)cc(C(=O)COC(=O)CNC(=O)c2ccco2)c1C	–	-17%
CCOC(=O)C1CCCN(C(=O)C2CCN(c3nnc(-n4cccc4)s3)CC2)C1 (centres undefined)	–	-2.31%
CCCC(=O)Nc1ccc2oc(-c3ccc(O)c(Br)c3)nc2c1	inactive	–
Cc1ccccc1N1CC(C(=O)Nc2nnc(SCCC3OCCO3)s2)CC1=O (centres undefined)	–	-1%
CCC(=O)Nc1nnc(S(=O)(=O)N2CCCc3ccccc32)s1	–	-15.7%
OCCCC1CCCCN1Cc1nc(Cc2ccccc2Cl)no1 (centres undefined)	–	-5.93%

SMILES	Potency	activity change, negative = growth inhibition
O=C(CCC(=O)N1CCCC1)Nc1ccc([N+](=O)[O-])cc1	inactive	–
Cc1ccc(S(=O)(=O)N2CCCCC2)cc1NC(=O)[C@@H]1CCCN1C(=O)c1cccs1	–	7.21%
Cc1ccc(C)c(N2CCN(C(=O)CN3C(=O)COc4ccc(S(=O)(=O)N5CCCCCC5)cc43)CC2)c1	16.4 µM (active)	–
CSc1n[nH]c(-c2ccco2)n1	–	2.51%
CCS(=O)(=O)c1ccc2c(c1)N(S(=O)(=O)c1ccccc1)CC(C(=O)O)O2 (centres undefined)	–	4.61%
COC(=O)c1c(-c2ccsc2)oc2ccc(-c3cc(OC)c(OC)c(OC)c3)cc12	18.4 µM (active)	–
Cc1ccccc1SCC(=O)OCC(=O)N1CC(=O)Nc2ccccc21	–	5.39%
O=C(Nc1cccc(Cl)c1)Nc1ccccc1NS(=O)(=O)c1cccs1	–	-15.7%
COc1ccc(CNC(=O)C[C@H]2C[C@H](C(=O)N3CCOCC3)[C@@]3(CCC4CCCC4)c4[nH]c5ccc(Cl)cc5c4CCN3C2=O)cc1OC	16.4 µM (active)	–
Cc1cccc(-c2nnc(SCC(=O)O)n2Cc2ccccc2)c1	–	2.29%
CN1CCN(c2ccc(NC(=O)c3ccc4c(c3)OCCO4)cc2Cl)CC1	–	-20.4%
Cc1ccc(-n2c(C)cc(C(=O)CN3C(=O)C(=O)N(C4CCCC4)C3=O)c2C)cc1	20.6 µM (active)	–
CC(=O)Nc1ccc(N2C(=O)CC(Sc3nccc(C)n3)C2=O)cc1 (centres undefined)	–	-22.2%
O=S(=O)(Oc1ccccc1C(=S)N1CCOCC1)c1ccc(Cl)cc1	16.4 µM (active)	–
CN(C)S(=O)(=O)c1ccc(N2CCCC2)c(C(=O)NCc2ccccc2)c1	–	-14.6%
Cc1cc(C)c2cc(CN(Cc3nnnn3Cc3ccc(F)cc3)C3CCCC3)c(=O)[nH]c2c1	14.6 µM (active)	–
Cc1ccc(Nc2ncnc3c2cnn3C)c(C)c1	–	-27.3%
COC(=O)[C@]12CCCCC=C1N(Cc1ccc3c(c1)OCO3)C(=O)[C@H](CC(=O)N1CCOCC1)C2	–	8.29%
FC(F)(F)c1ccccc1-c1cc(NCc2ccccc2)ncn1	7.31 µM (active)	–
Cc1cnc(NC(=O)CSc2nnc(C)s2)s1	–	-12.2%
